Assay outcomes: PubChem, several laboratories
Rows were chosen to be rich in hits. Some 2.2% of all compounds tested hit in one or more screens of this group.
GalR3 antagonist = human GalR3 antagonism. O60755. 360,000 tested, 0.44% active. inhibition, % at 3 µM. HEK293 GalR3-CNG cAMP membrane potential fluorescence; galR3 body fused to GalR1 C-terminus;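 active = inhibition above the screen-wide average plus 3 SD, cut at about 13% in these data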;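 note: forskolin and galanin both at EC90 stimulate the cells; cAMP rise reported by CNG channel membrane potential dye signal; 0% = forskolin plus galanin with DMSO and 100% = forskolin alone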
Target sequence (O60755 1-299 limits assumed): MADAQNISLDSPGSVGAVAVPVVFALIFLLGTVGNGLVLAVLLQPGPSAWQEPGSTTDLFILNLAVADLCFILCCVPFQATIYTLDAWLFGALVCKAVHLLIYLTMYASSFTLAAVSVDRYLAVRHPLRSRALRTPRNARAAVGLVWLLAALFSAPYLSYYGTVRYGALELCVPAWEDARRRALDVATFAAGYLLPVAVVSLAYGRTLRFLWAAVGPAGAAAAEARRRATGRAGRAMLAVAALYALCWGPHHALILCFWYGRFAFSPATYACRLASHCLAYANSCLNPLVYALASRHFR
SMARCA2 activ = increases SMARCA2 function in MMTV reporter cells; MG213 cells, MMTV-luciferase reporter, dexamethasone, overnight; activation, % at 9.1 µM; AID 652017; 370,000 tested, 1% active; in the data active = activation above about 7.8%;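 note: 0% = vehicle wells and 100% = reference activator wells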
HIF act = HIF pathway transcriptional activation. U2OS HRE-luciferase reporter, luminescence; normalized: DMSO 0%, desferrioxamine 100%. activation, % at 7.5 µM (by protocol). 300,000 tested, 0.32% active;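 active = mean activation of at least 10% of the iron chelator positive control signal, with at least half of replicates also reaching 10%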
FXN GAA850 act = frataxin GAA850 promoter activation; HEK293 lucGAA850 FXN promoter luciferase reporter, 24 h; percent of 10 µM SAHA response; 360,000 tested, 0.56% active; activation, % at 6 µM;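 active = activation above the average of all compounds screened plus 3 SD, cutoff fixed separately per campaign, cut at about 7.5% in these data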;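 note: 0% = DMSO wells and 100% = 10 µM SAHA wells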
Hsp70 activator = Hsp70 transcriptional activation, primary screen. activation, % at 10 µM. 200,000 tested, 0.04% active. HeLa Hsp70 promoter luciferase reporter, luminescence; scaled: vehicle 0, proteasome-inhibitor control 100%. AID 1203;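 active = activation above the mean across all tested compounds plus 3 SD, cutoff set per campaign, cut at about 5.5% in these data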;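 note: 100% = MG132 at 30 µM as the positive control and 0% = DMSO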
GAA30 FXN cntr = counter-screen for GAA850 frataxin promoter activators: GAA30 promoter activation; activation, % at 6 µM; shares compounds with FXN GAA850 act; AID 588350; HEK293 lucGAA30 FXN promoter luciferase, 24 h; DMSO = 0%, 5 µM ipriflavone = 100%; 1,900 tested, 66% active;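 active = mean activation above the mean of solvent-only control wells plus 3 SD, cut at about 22% in these data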;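 note: counterscreen of GAA850 promoter hits where activity marks nonselective or luminescence artifacts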
FXN GAA850 conf = confirmation of GAA850 frataxin (FXN) promoter activators; shares compounds with FXN GAA850 act; HEK293 lucGAA850 FXN promoter luciferase reporter, 24 h; 100% = activation by SAHA; activation, % at 6 µM; 1,900 tested, 86% active;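 active = mean activation above a set limit taken from the primary screen, cut at about 8% in these data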;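 note: 0% = DMSO wells and 100% = 10 µM SAHA wells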
Numbers without * were called inactive; · = no result given.

SMILES	GalR3 antagonist	SMARCA2 activ	HIF act	FXN GAA850 act	Hsp70 activator	GAA30 FXN cntr	FXN GAA850 conf
O=C(NC12CC3CC(CC(C3)C1)C2)N(Cc1ccccc1)Cc1ccncc1	-7	-2	0	10*	0	13	13*
CCOC(=O)/C(=N\Nc1ccc(OC)cc1)c1csc(Nc2ccccc2)n1	-8	7.8*	2	11*	0	38*	25*
Cc1ccc(Oc2ncc(CN3CCOCC3)s2)cc1	-4	4	0	2	0	·	·
COc1ccc(-n2c(C)cc(C(=O)CCl)c2C)cc1	-6	1	16*	8.0*	0	-70	31*
CCOC(=O)c1cc2c(=O)n3ccccc3nc2n(CCOC)c1=NC(=O)C(C)(C)C	-2	0	0	10*	1	92*	35*
C=CCn1c2ccccc2c(=O)c2cc(C#Cc3ccccn3)ccc21	-7	6	·	9.0*	·	140*	44*
C/C(=N\NC(=O)c1cccc(Cl)c1)c1cccc(NC(=O)c2ccco2)c1	3	6	1	3	0	·	·
COc1cc(OC)nc(Nc2nc(C(N)CCc3ccccc3)cs2)n1 (stereo not given)	2	-7	·	9.0*	·	21	17*
O=C(Cn1ncc(Cl)c(Cl)c1=O)N1CCN(S(=O)(=O)c2ccc3ccccc3c2)CC1	-5	-13	-3	9.7*	1	-63	16*
Cc1cccc(NC(=O)CSCC(=O)Nc2ccc(N3CCOCC3)cc2N2CCOCC2)c1	-3	-4	·	0	·	·	·
Cc1cc(C)nc(Nc2n[nH]c(-c3ccc(N)cc3)n2)n1	-1	6	2	8.2*	0	93*	34*
Nc1nc(CSc2ccc(Cl)cc2)nc(N2CCCCC2)n1	-5	-2	·	2	0	·	·
Cc1ccc(O)c(NC(=O)c2ccco2)c1	6	3	2	3	0	·	·
O=C(NCCc1ccc(O)c(O)c1)C1COc2ccccc2O1 (stereo not given)	1	-4	0	8.8*	·	22	18*
Cc1ccc(-c2nnn(CC(=O)N(CC3CCCO3)C(C(=O)NC3CCCCC3)c3ccc(F)cc3)n2)o1 (stereo not given)	-4	-2	0	8.3*	0	22*	8.4*
COC(=O)C1=C(C)N(Cc2cccc(C(F)(F)F)c2)C(=NCc2cc(OC)c(OC)c(OC)c2)NC1c1cccc(F)c1 (stereo not given)	-1	-1	·	·	·	·	·
COc1ccccc1CCn1cnc(-c2ccc(Br)cc2)c1CC(C)C	-5	-4	·	·	·	·	·
Cn1c(O)c(N=NC(=O)CNC(=O)c2ccco2)c2ccccc21	-4	-1	0	2	0	·	·
COC(=O)[C@]12C[C@H](CC(=O)N3CCOCC3)C(=O)N(Cc3ccccc3)C1=C[C@H](C(C)(C)C)O[C@@H]2C	-2	-6	·	·	·	·	·
CC(C)(C)c1cccc(N/C(=C\C(=O)c2ccccc2)c2ccccc2)c1	-4	-1	·	·	·	·	·
COc1ccccc1CCn1cnc(-c2cccc(F)c2)c1C(C)C	-8	-7	·	·	·	·	·
Cc1ccc(NC(=O)Nc2ccc(Cl)cn2)cc1	-4	5	2	8.2*	0	94*	32*
CC[C@@]12C(=O)N(c3cccc(Br)c3)C(=O)N1[C@H](c1ccc(OC)cc1)[C@@H]1C(=O)N(C(C)(C)C)C(=O)[C@@H]12	2	1	0	11*	·	39*	9.2*
Fc1ccc(-c2cnn3c(-c4ccncc4)ccnc23)cc1	-3	5	1	8.6*	0	96*	30*
COCc1cc(C)nc(SCC(=O)c2ccc(O)c(O)c2)c1C#N	2	-2	0	10*	0	40*	18*
SMILES	GalR3 antagonist	SMARCA2 activ	HIF act	FXN GAA850 act	Hsp70 activator	GAA30 FXN cntr	FXN GAA850 conf
COc1cc(C#Cc2ccc3cc(CCO)oc(=O)c3c2)cc(OC)c1	10	4	·	7.8*	·	106*	38*
C=CCSc1nc(N)c2c(C)c(C)sc2n1	-7	3	1	8.2*	0	55*	20*
O=C1[C@H]2[C@@H](c3ccc(F)cc3)N3C(=O)N(c4cccc(Cl)c4)C(=O)[C@@]3(Cc3ccccc3)[C@H]2C(=O)N1C1CCCCC1	-6	1	0	9.3*	·	13	7
Cc1ccc(S(=O)(=O)Nc2nc3ccccc3nc2N2CCOCC2)cc1	1	-3	·	0	·	·	·
COc1ccc(-c2cc(NC=O)c3ncc(-c4cc(OC)c(OC)c(OC)c4)n3c2)cc1	-1	1	·	3	·	·	·
CCn1c2ccccc2c2cc(C=NNC(=O)c3cc(-c4ccc(OC)cc4)n[nH]3)ccc21	·	4	·	·	·	·	·
CCCCNc1ccc(C(F)(F)F)cc1S(=O)(=O)NCCc1ccc(F)cc1	-4	-2	·	12*	·	33*	17*
CCNC(=O)OC[C@H]1O[C@H](C#Cc2ccc(C(C)(C)C)cc2)C=C[C@H]1OC(C)=O	-5	-3	·	·	·	·	·
Cn1c(CNc2ccc(O)cc2)nc2ccccc21	-6	0	1	8.3*	·	86*	26*
C=CCC12C=C(OC)C(=O)C(C1=O)C1c3ccccc3CC12 (stereo not given)	·	-1	·	·	·	·	·
CNc1nc(NCCOc2ccccc2Cl)c2sccc2n1	-10	-1	·	9.0*	·	24*	11*
O=C(Nc1ccccc1O)c1ccc(NS(=O)(=O)c2cccc3cccnc23)cc1	2	1	127*	20*	2	56*	73*
Cc1ccc(OCc2nnc(SCC(=O)c3ccc4ccccc4c3)n2-c2ccc(Cl)cc2)cc1	·	-2	·	·	·	·	·
Cc1nnc(SCc2cccc3ccccc23)s1	-5	2	3	7.6*	·	80*	29*
CCCNC(=O)c1ccccc1NC(=O)c1ccccc1N(C)S(=O)(=O)c1ccc(C)cc1	1	-2	0	8.1*	0	2	11*
C[C@@H]1OC(C2CCCCC2)N(C)[C@H]2C[C@H]3c4[nH]c5cccc(-c6cccc(F)c6)c5c4CCN3C(=O)[C@@H]12 (stereo not given in full)	·	-5	·	·	·	·	·
O=C1[C@H]2[C@@H](c3ccc(Cl)cc3)N3C(=O)N(c4cccc(Br)c4)C(=O)[C@@]3(Cc3ccc(Cl)cc3)[C@H]2C(=O)N1C1CCCCC1	1	0	-1	7	·	·	·
